Experimental data from the antibiotic and cytotoxicity screens of Wong et al. (2023).
The campaign covered roughly 39,000 compounds. About 3,300 (8.5%) were called active. Many of the other results were omitted from the sample, so actives are more common in it than they were.

system: HepG2; test: cytotoxicity call (relative viability < 0.9); conditions: 10 µM

Q: CN1C2CCC1CC(OC(=O)c1c[nH]c3ccccc13)C2.Cl (stereo not given) was tested. Which cytotoxicity call did it give?
A: inactive

Q: How did the cytotoxicity call turn out when C[C@@H]1CN([C@@H](C)CO)C(=O)c2cc(C#Cc3cccnc3)cnc2O[C@@H]1CN(C)S(=O)(=O)c1ccccc1F was run?
A: inactive

Q: How did the cytotoxicity call turn out when C[C@@H]1CCCCO[C@@H](CN(C)Cc2ccc(C(=O)O)cc2)[C@H](C)CN([C@H](C)CO)C(=O)c2cc(NC(=O)Nc3ccc(C(F)(F)F)cc3)ccc2O1 was run?
A: inactive

Q: Cc1ccc(S(=O)(=O)N(C)C[C@H]2OCCCC[C@H](C)Oc3ccc(NS(=O)(=O)c4ccc(Cl)cc4)cc3C(=O)N([C@H](C)CO)C[C@H]2C)cc1 was tested. Which cytotoxicity call did it give?
A: inactive

Q: Which cytotoxicity call does the source give for C[C@H](CO)N1C[C@H](C)[C@@H](CN(C)C(=O)Nc2ccnc(N3CCOCC3)c2)OCc2cnnn2CCCC1=O here?
A: inactive

Q: Which cytotoxicity call does the source give for Cc1noc(C)c1NC(=O)N(C)C[C@H]1Oc2ccc(NS(C)(=O)=O)cc2CC(=O)N([C@@H](C)CO)C[C@H]1C here?
A: inactive

Q: Which cytotoxicity call does the source give for C[C@@H]1CN([C@@H](C)CO)C(=O)Cc2cc(NS(=O)(=O)c3ccccc3)ccc2O[C@H]1CN(C)Cc1ccc(Cl)c(Cl)c1 here?
A: active

Q: How did the cytotoxicity call turn out when COc1ccc(CCNC(=O)[C@@]2(Sc3ccc(C)cc3)CC(=O)N(Cc3cc(C(F)(F)F)cc(C(F)(F)F)c3)[C@@H]2c2ccc(CO)cc2I)cc1 was run?
A: inactive

Q: How did the cytotoxicity call turn out when C[C@@H]1CN([C@@H](C)CO)C(=O)c2cc(NS(=O)(=O)c3ccc(Cl)cc3)ccc2O[C@@H](C)CCCCO[C@H]1CN(C)C(=O)CCC(F)(F)F was run?
A: inactive

Q: COc1ccc(S(=O)(=O)Nc2ccc3c(c2)C(=O)N([C@H](C)CO)C[C@@H](C)[C@@H](CN(C)Cc2ccc4c(c2)OCO4)OCCCC[C@@H](C)O3)cc1 was tested. Which cytotoxicity call did it give?
A: inactive

Q: For O=C(O)c1cc(O)c(O)c(O)c1, which cytotoxicity call is on record?
A: inactive

Q: Which cytotoxicity call does the source give for C[C@@H]1CCCCO[C@H](CN(C)Cc2ccc(C(F)(F)F)cc2)[C@@H](C)CN([C@H](C)CO)C(=O)c2cc(NC(=O)Nc3ccc(C(F)(F)F)cc3)ccc2O1 here?
A: active

Q: With CCS(=O)(=O)NCC[C@@H]1CC[C@@H](NC(=O)Cc2ccccn2)[C@@H](CO)O1 as the compound, how does the cytotoxicity call read?
A: inactive

Q: Which cytotoxicity call does the source give for COc1ccc(S(=O)(=O)N(C)C[C@@H]2Oc3ccc(NS(=O)(=O)c4ccccc4)cc3CC(=O)N([C@H](C)CO)C[C@@H]2C)cc1 here?
A: inactive

Q: For C[C@@H]1CN([C@H](C)CO)C(=O)c2c(c3ccccc3n2C)-c2ccccc2CO[C@@H]1CN(C)C(=O)Nc1cccc(C(F)(F)F)c1, which cytotoxicity call is on record?
A: active

Q: With C[C@H]1CCCCO[C@H](CN(C)S(=O)(=O)c2ccc(Cl)cc2)[C@@H](C)CN([C@@H](C)CO)C(=O)c2cc(NC(=O)Cc3ccccc3)ccc2O1 as the compound, how does the cytotoxicity call read?
A: active

Q: Which cytotoxicity call does the source give for C[C@H]1O[C@@H](n2cc(F)c(=O)[nH]c2=O)[C@H](O)[C@@H]1O here?
A: inactive

Q: With Clc1ccc(CSc2nc3ccccc3s2)cc1 as the compound, how does the cytotoxicity call read?
A: inactive

Q: For CS(=O)(=O)NCc1nnnn1-c1ccc(F)c(F)c1, which cytotoxicity call is on record?
A: inactive

Q: How did the cytotoxicity call turn out when C[C@H](CO)N1C[C@H](C)[C@H](CN(C)Cc2ccccc2)OCCCC[C@H](C)Oc2ccc(NC(=O)Nc3ccc(C(F)(F)F)cc3)cc2C1=O was run?
A: active

Q: Which cytotoxicity call does the source give for Cc1ccc(S[C@]2(C(=O)NCC(C)C)CC(=O)N(Cc3ccccc3C(F)(F)F)[C@@H]2c2ccc(CO)cc2)cc1 here?
A: inactive

Q: Which cytotoxicity call does the source give for Cc1ccc(S(=O)(=O)N2C[C@H](O)COC[C@@H]3O[C@H](CC(=O)N[C@@H]4CCN(Cc5ccccc5)C4)CC[C@H]32)cc1 here?
A: inactive

Q: For CSc1c(-c2ccc(Cl)cc2)[nH]c2ccccc12, which cytotoxicity call is on record?
A: active

Q: With CO[C@H]1CN(C)C(=O)c2ccc(NC(=O)c3ccc(F)cc3)cc2OC[C@H](C)N(C(=O)CN(C)C)C[C@@H]1C as the compound, how does the cytotoxicity call read?
A: inactive

Q: For COc1ccc(CN(C)C[C@@H]2Oc3ccc(NC(=O)Nc4cccc5ccccc45)cc3C(=O)N([C@H](C)CO)C[C@@H]2C)cc1, which cytotoxicity call is on record?
A: inactive

Q: COc1ccc(NC(=O)N(C)C[C@@H]2OCCCC[C@@H](C)Oc3ccc(NS(=O)(=O)c4ccc(C)cc4)cc3C(=O)N([C@H](C)CO)C[C@H]2C)cc1 was tested. Which cytotoxicity call did it give?
A: inactive

Q: Which cytotoxicity call does the source give for CSc1nc(-c2ccccc2)cc(-c2cccs2)c1C#N here?
A: inactive

Q: For CN1CCN(C(=O)C[C@H]2CC[C@H]3[C@H](COc4ccc(NC(=O)c5cscn5)cc4C(=O)N3C)O2)CC1, which cytotoxicity call is on record?
A: inactive

Q: How did the cytotoxicity call turn out when COc1ccc(S(=O)(=O)Nc2ccc3c(c2)C(=O)N([C@@H](C)CO)C[C@H](C)[C@@H](CN(C)Cc2ccc(Cl)c(Cl)c2)OCCCC[C@H](C)O3)cc1 was run?
A: active

Q: Which cytotoxicity call does the source give for COc1cccc(NC(=O)N(C)C[C@@H]2Oc3cc(Br)ccc3S(=O)(=O)N([C@@H](C)CO)C[C@H]2C)c1 here?
A: inactive

Q: With C[C@H]1CCCCO[C@H](CN(C)C(=O)NC2CCCCC2)[C@@H](C)CN([C@@H](C)CO)C(=O)c2cc(NS(=O)(=O)c3ccc(Cl)cc3)ccc2O1 as the compound, how does the cytotoxicity call read?
A: inactive

Q: Which cytotoxicity call does the source give for C[C@@H]1CCCCO[C@@H](CN(C)C)[C@H](C)CN([C@@H](C)CO)C(=O)c2cc(NC(=O)Nc3cccc4ccccc34)ccc2O1 here?
A: inactive

Q: Which cytotoxicity call does the source give for COCC(=O)Nc1ccc2c(c1)C(=O)N(C)C[C@H](OC)[C@H](C)CN(C(=O)Cc1cccnc1)[C@H](C)CO2 here?
A: inactive

Q: How did the cytotoxicity call turn out when CN(C)CCOc1ccc(CN)cc1 was run?
A: inactive

Q: C[C@H](CO)N1C[C@H](C)[C@H](CN(C)Cc2ccc(C(=O)Nc3ccccc3N)cc2)Oc2ccc(NC(=O)Nc3ccc4c(c3)OCO4)cc2CC1=O was tested. Which cytotoxicity call did it give?
A: inactive

Q: With C/C(=N\N)c1c(C)cc(C)[nH]c1=O as the compound, how does the cytotoxicity call read?
A: inactive

Q: How did the cytotoxicity call turn out when COc1ccc(NC(=O)Nc2cccc3c2O[C@H](CN(C)Cc2ccc(-c4ccccc4)cc2)[C@H](C)CN([C@@H](C)CO)C3=O)cc1 was run?
A: active

Q: With C[C@@H]1CN([C@H](C)CO)C(=O)c2cc(NC(=O)Nc3ccc(C(F)(F)F)cc3)ccc2O[C@H]1CN(C)S(=O)(=O)c1ccc(F)cc1 as the compound, how does the cytotoxicity call read?
A: active

Q: C[C@@H]1CCCCO[C@H](CN(C)Cc2ccc(Cl)c(Cl)c2)[C@@H](C)CN([C@H](C)CO)C(=O)c2cc(NC(=O)Nc3ccc(F)cc3)ccc2O1 was tested. Which cytotoxicity call did it give?
A: active

Q: How did the cytotoxicity call turn out when C[C@H]1CN([C@@H](C)CO)C(=O)Cc2cc(NS(=O)(=O)c3ccc(F)cc3)ccc2O[C@H]1CN(C)Cc1ccc(Oc2ccccc2)cc1 was run?
A: active

Q: C[C@@H]1CCCCO[C@H](CN(C)CC2CCCCC2)[C@H](C)CN([C@H](C)CO)C(=O)c2cc(NC(=O)Nc3ccc(F)cc3)ccc2O1 was tested. Which cytotoxicity call did it give?
A: active

Q: Which cytotoxicity call does the source give for C[C@@H]1CN([C@H](C)CO)C(=O)c2cc(NS(=O)(=O)c3ccc(F)cc3)ccc2O[C@@H](C)CCCCO[C@H]1CN(C)CC1CCCCC1 here?
A: active

Q: How did the cytotoxicity call turn out when COc1ccc(CN(C)C[C@H]2OCCCC[C@@H](C)Oc3ccc(NS(=O)(=O)c4ccc(Cl)cc4)cc3C(=O)N([C@H](C)CO)C[C@@H]2C)cc1 was run?
A: inactive

Q: COc1ccc(NC(=O)N(C)C[C@H]2Oc3ccc(NC(=O)CCN4CCOCC4)cc3C(=O)N([C@@H](C)CO)C[C@H]2C)cc1 was tested. Which cytotoxicity call did it give?
A: inactive

Q: CC(C)NC(=O)N(C)C[C@H]1OCCCC[C@@H](C)Oc2ccc(NC(=O)Nc3cccc4ccccc34)cc2C(=O)N([C@H](C)CO)C[C@@H]1C was tested. Which cytotoxicity call did it give?
A: inactive

Q: c1ccc(Nc2nc(-c3ccccc3)nc3ccccc23)cc1 was tested. Which cytotoxicity call did it give?
A: inactive

Q: How did the cytotoxicity call turn out when C=CCCCCCCCCC(=O)Nc1ccccc1C was run?
A: inactive

Q: For C[C@@H]1CCCCO[C@H](CN(C)Cc2ccccc2)[C@H](C)CN([C@H](C)CO)C(=O)c2cc(NC(=O)c3ccccc3)ccc2O1, which cytotoxicity call is on record?
A: inactive

Q: Which cytotoxicity call does the source give for Nc1ncnc2c1ncn2C1OC(CO)C(O)C1O (stereo not given) here?
A: inactive

Q: With C[C@H]1CN([C@@H](C)CO)C(=O)CCCn2cc(nn2)CO[C@@H]1CN(C)C(=O)Nc1ccc(C(F)(F)F)cc1 as the compound, how does the cytotoxicity call read?
A: inactive

Q: COc1ccccc1S(=O)(=O)N(C)C[C@H]1OCc2cn(nn2)CCCC(=O)N([C@H](C)CO)C[C@@H]1C was tested. Which cytotoxicity call did it give?
A: inactive

Q: For OCc1ccc(O[C@@H]2O[C@H](CO)[C@@H](O)[C@H](O)[C@H]2O)cc1, which cytotoxicity call is on record?
A: inactive

Q: With O=C(C[C@@H]1CC[C@H]2[C@@H](COC[C@H](O)CN2S(=O)(=O)c2cccc(F)c2)O1)NCc1ccc(Cl)c(Cl)c1 as the compound, how does the cytotoxicity call read?
A: inactive

Q: Which cytotoxicity call does the source give for C[C@H](CO)N1C[C@H](C)[C@H](CN(C)C(=O)Nc2ccc(C(F)(F)F)cc2)Oc2ccc(NC(=O)Cc3ccccc3)cc2CC1=O here?
A: inactive

Q: How did the cytotoxicity call turn out when C[C@@H]1CCCCO[C@H](CN(C)C(=O)Nc2ccc(C(F)(F)F)cc2)[C@@H](C)CN([C@H](C)CO)C(=O)c2cc(NS(=O)(=O)c3ccc(F)cc3)ccc2O1 was run?
A: inactive

Q: For C[C@@H]1CN([C@@H](C)CO)C(=O)Cc2cc(NS(C)(=O)=O)ccc2O[C@H]1CN(C)C(=O)Nc1ccc(C(F)(F)F)cc1, which cytotoxicity call is on record?
A: inactive

Q: How did the cytotoxicity call turn out when C[C@H]1CCCCO[C@@H](CN(C)CC2CCCCC2)[C@@H](C)CN([C@@H](C)CO)C(=O)c2cc(NC(=O)Nc3ccc(F)cc3)ccc2O1 was run?
A: active

Q: How did the cytotoxicity call turn out when O=C1O[C@@H](c2ccccc2)[C@@H](c2ccccc2)N2[C@@H](c3ccc(O)cc3)[C@]3(C(=O)Nc4ccc(C#CC5=CCCCC5)cc43)[C@@H](C(=O)O)[C@H]12 was run?
A: inactive

Q: For CC(C)NC(=O)N[C@H]1C=C[C@H](CC(=O)NCCCN(C)C)O[C@@H]1CO, which cytotoxicity call is on record?
A: inactive

Q: With C[C@@H]1CCCCO[C@H](CN(C)C(=O)Nc2cccc3ccccc23)[C@@H](C)CN([C@H](C)CO)C(=O)c2cc(NC(=O)Nc3cccc4ccccc34)ccc2O1 as the compound, how does the cytotoxicity call read?
A: inactive

Q: With CC[C@H]1Sc2ccccc2NC1=O as the compound, how does the cytotoxicity call read?
A: inactive

Q: How did the cytotoxicity call turn out when COc1cc(NC(C)CCCN)c2ncccc2c1.O=P(O)(O)O.O=P(O)(O)O (stereo not given) was run?
A: active

Q: For COc1cccc(C#Cc2cnc3c(c2)C(=O)N([C@H](C)CO)C[C@@H](C)[C@@H](CN(C)C(=O)C2CCOCC2)O3)c1, which cytotoxicity call is on record?
A: inactive

Q: For C[C@@H]1CN([C@H](C)CO)C(=O)c2cc(NC(=O)NC3CCCCC3)ccc2O[C@H]1CN(C)C(=O)Nc1ccc(C(F)(F)F)cc1, which cytotoxicity call is on record?
A: inactive

Q: For C=CCC[C@@H](Cc1ccc(F)cc1)C(=O)OC[C@@H](NC(=O)[C@@H](CC=C)CC(=O)N(CCO)Cc1ccccc1)C(C)(C)C, which cytotoxicity call is on record?
A: inactive

Q: For O=C(N1CCOCC1)[C@@]1(CCS(=O)(=O)c2ccccc2)COC(c2ccc(OCCCO)cc2)=N1, which cytotoxicity call is on record?
A: inactive

Q: With C[C@@H]1CN([C@@H](C)CO)C(=O)c2cc(NS(C)(=O)=O)ccc2O[C@@H](C)CCCCO[C@@H]1CN(C)S(=O)(=O)c1cn(C)cn1 as the compound, how does the cytotoxicity call read?
A: inactive

Q: C[C@H]1CCCCO[C@@H](CN(C)C(=O)Cc2ccccc2)[C@@H](C)CN([C@@H](C)CO)C(=O)c2cc(NS(=O)(=O)c3ccc(F)cc3)ccc2O1 was tested. Which cytotoxicity call did it give?
A: active

Q: How did the cytotoxicity call turn out when COc1ccc(NC(=O)Nc2ccc3c(c2)C(=O)N([C@H](C)CO)C[C@H](C)[C@H](CN(C)Cc2ccncc2)OCCCC[C@@H](C)O3)cc1 was run?
A: inactive

Q: How did the cytotoxicity call turn out when Cn1cnc(S(=O)(=O)N[C@@H]2CC[C@H](CC(=O)Nc3ccccc3)O[C@H]2CO)c1 was run?
A: inactive

Q: Which cytotoxicity call does the source give for COc1ccc(NC(=O)Nc2cccc3c2O[C@H](CN(C)Cc2ccc(-c4ccccc4)cc2)[C@H](C)CN([C@H](C)CO)C3=O)cc1 here?
A: active

Q: For NNc1ccc2[nH]c(=O)[nH]c2c1, which cytotoxicity call is on record?
A: inactive

Q: How did the cytotoxicity call turn out when C[C@@H]1CN([C@H](C)CO)C(=O)c2cc(NC(=O)CCCN(C)C)ccc2O[C@H]1CN(C)Cc1ccccc1 was run?
A: inactive

Q: How did the cytotoxicity call turn out when O=C(O)c1cc(=O)cc(C(=O)O)o1 was run?
A: inactive

Q: COc1cccc(NC(=O)N(C)C[C@@H]2Oc3cc(C#CC4(O)CCCC4)ccc3S(=O)(=O)N([C@H](C)CO)C[C@H]2C)c1 was tested. Which cytotoxicity call did it give?
A: inactive

Q: With Cn1c(=O)c2c(nc(NCCN)n2C)n(C)c1=O as the compound, how does the cytotoxicity call read?
A: inactive

Q: With C[C@H](CO)N1C[C@H](C)[C@@H](CN(C)S(=O)(=O)c2ccc(F)cc2)Oc2ncc(Br)cc2C1=O as the compound, how does the cytotoxicity call read?
A: inactive

Q: How did the cytotoxicity call turn out when C[C@H](CO)N1C[C@H](C)[C@H](CN(C)Cc2ccc(Cl)c(Cl)c2)Oc2c(NC(=O)Nc3ccc(F)cc3)cccc2C1=O was run?
A: inactive

Q: How did the cytotoxicity call turn out when C[C@@H]1CN([C@H](C)CO)C(=O)c2cc(NC(=O)CCC(F)(F)F)ccc2O[C@@H](C)CCCCO[C@H]1CN(C)S(=O)(=O)c1ccc(Cl)cc1 was run?
A: active

Q: O=C(C[C@@H]1C=C[C@@H](NC(=O)CN2CCOCC2)[C@@H](CO)O1)NCCc1ccccc1 was tested. Which cytotoxicity call did it give?
A: inactive
